# In the supplement of paper PMC3545927:
# This is one part of the list. No count for the full screen is at hand.
# Target: furin, P09958
# Assay: furin cleavage Z-score vs untreated control; higher = more cleavage, active = 3.5 or more, inactive = 1 or less, 8 variable residues between constant flanks
# Method in brief: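 Abundance of DNA freed from bead-bound 8-mer peptide–cDNA fusions by purified furin was measured as sequencing read counts after PCR adapter tagging. Cutting ran 7.5, 15 or 30 min in 0.01 ml of 50 mM HEPES pH 7.5 with CaCl2 and NaCl at 1:10 enzyme:substrate. The cleavage Z-score expresses these log counts against furin-free reactions after lowess adjustment and median absolute deviation scaling.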
# furin, P09958, sequence (P09958 whole entry): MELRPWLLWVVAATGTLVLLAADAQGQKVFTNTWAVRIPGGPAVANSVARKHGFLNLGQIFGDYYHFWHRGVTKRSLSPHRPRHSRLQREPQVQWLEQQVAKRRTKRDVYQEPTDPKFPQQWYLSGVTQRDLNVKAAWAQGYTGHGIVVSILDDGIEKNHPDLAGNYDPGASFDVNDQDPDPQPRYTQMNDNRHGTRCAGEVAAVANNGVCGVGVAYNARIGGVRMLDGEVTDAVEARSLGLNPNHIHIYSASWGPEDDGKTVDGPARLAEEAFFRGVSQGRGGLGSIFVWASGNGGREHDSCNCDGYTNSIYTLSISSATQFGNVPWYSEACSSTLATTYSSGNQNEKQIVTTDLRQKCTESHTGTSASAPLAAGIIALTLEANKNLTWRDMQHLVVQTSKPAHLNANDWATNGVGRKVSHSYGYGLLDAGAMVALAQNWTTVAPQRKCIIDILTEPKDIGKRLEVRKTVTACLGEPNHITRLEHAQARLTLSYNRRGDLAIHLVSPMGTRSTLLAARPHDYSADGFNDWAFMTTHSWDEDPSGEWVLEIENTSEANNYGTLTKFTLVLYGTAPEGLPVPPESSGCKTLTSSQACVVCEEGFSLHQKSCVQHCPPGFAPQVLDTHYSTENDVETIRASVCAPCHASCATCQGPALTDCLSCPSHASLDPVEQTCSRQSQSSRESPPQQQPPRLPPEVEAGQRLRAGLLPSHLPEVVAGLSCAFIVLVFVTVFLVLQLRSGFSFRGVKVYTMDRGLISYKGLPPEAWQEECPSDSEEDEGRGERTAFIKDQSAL
Sequence,furin cleavage Z-score (7.5 min),furin cleavage Z-score (15 min),furin cleavage Z-score (30 min)
CAVYCCSMSYAGNASASA [HC2009],-0.694 (inactive),-1.09 (inactive),-1.22 (inactive)
CATTPCSGSQAGNASASA [HC1942],-0.135 (inactive),-0.54 (inactive),-2.05 (inactive)
CARHIRLVLKAGNASASA [FS-2937],-1.39 (inactive),-0.583 (inactive),-0.338 (inactive)
CASRMREDRDAGNASASA [FS-871],-0.996 (inactive),-0.456 (inactive),1.09
CAFQRRMAGMAGNASASA [FS-1671],-0.225 (inactive),-0.266 (inactive),0.306 (inactive)
CARHIRRRRDAGNASASA [FS-1158],10.5 (active),10.7 (active),6.88 (active)
CAFQRRRRRDAGNASASA [FS-906],11.2 (active),12 (active),8.45 (active)
CALTRRMRRDAGNASASA [FS-177],14 (active),14.8 (active),9.72 (active)
CADRRRRRRDAGNASASA [FS-647],7.06 (active),7.21 (active),4.92 (active)
CAMCTTPCSGAGNASASA [HC1946],0.117 (inactive),1.58,0.427 (inactive)
CAEVPCHRVSAGNASASA [HC2390],2.12,0.773 (inactive),2
CAEPTTPCSGAGNASASA [HC1979],-1.55 (inactive),-0.645 (inactive),-0.627 (inactive)
CAWTTQGCNCAGNASASA [HC310],0.795 (inactive),-2.96 (inactive),-0.152 (inactive)
CAWEMEECSQAGNASASA [HC1788],1.14,0.864 (inactive),-0.48 (inactive)
CATRGERCDLAGNASASA [HC484],-0.0552 (inactive),1.25,1.03
CAEHVVCCSMAGNASASA [HC2135],0.471 (inactive),-0.688 (inactive),1.47
CAVVCCSMSTAGNASASA [HC2098],0.887 (inactive),-0.156 (inactive),0.445 (inactive)
CAYGCRRRRDAGNASASA [FS-737],9.65 (active),10.6 (active),8.47 (active)
CAGRPRSRKIAGNASASA [FS-657],-0.514 (inactive),-1.38 (inactive),0.291 (inactive)
CATTDRRRRDAGNASASA [FS-101],9.9 (active),8.9 (active),5.67 (active)
CAWAHNGLRDAGNASASA [HC640],0.594 (inactive),0.97 (inactive),-0.0784 (inactive)
CALAFRRRRDAGNASASA [FS-346],7.62 (active),8.27 (active),6.14 (active)
CAGRPRRRRDAGNASASA [FS-432],11.8 (active),13.5 (active),9.18 (active)

Sequence,furin cleavage Z-score (7.5 min),furin cleavage Z-score (15 min),furin cleavage Z-score (30 min)
CAEVPCHRPCAGNASASA [HC2420],0.0318 (inactive),0.651 (inactive),0.47 (inactive)
CAIMFAPTLWAGNASASA [HC1577],-1.61 (inactive),-2.05 (inactive),0.617 (inactive)
CASPVFTDNSAGNASASA [HC764],-0.427 (inactive),0.197 (inactive),-1.76 (inactive)
CAAWDMMMNWAGNASASA [HC320],1.05,0.73 (inactive),-0.468 (inactive)
CAPEECSQHLAGNASASA [HC1679],1.99,1.43,0.965 (inactive)
CAGEIPFYGKAGNASASA [HC846],1.57,-1.54 (inactive),-0.341 (inactive)
CAIEANLLWRAGNASASA [HC1274],0.45 (inactive),0.419 (inactive),0.862 (inactive)
CAAKARGPRSAGNASASA [FS-745],11 (active),9.83 (active),7.42 (active)
CAVGKRQPRSAGNASASA [FS-1176],10.8 (active),10.9 (active),8.62 (active)
CAREYRGQRSAGNASASA [FS-705],-0.292 (inactive),2.01,0.594 (inactive)
CASASRGPRSAGNASASA [FS-1078],4.05 (active),4.67 (active),4.87 (active)
CARAERGPRSAGNASASA [FS-1058],3.99 (active),4.52 (active),4.09 (active)
CAATPPGSVTAGNASASA [HC835],-1.05 (inactive),-0.0418 (inactive),-0.602 (inactive)
CAFVGAGLAGAGNASASA [HC1075],-0.934 (inactive),-0.739 (inactive),-0.847 (inactive)
CAVVCCSFSYAGNASASA [HC2047],0.639 (inactive),-0.617 (inactive),-0.397 (inactive)
CATKLLLAVFAGNASASA [HC605],1.92,3.24,0.635 (inactive)
CASTPCSAHMAGNASASA [HC2566],-0.903 (inactive),0.0563 (inactive),1.83
CAAMTPTVATAGNASASA [HC281],0.668 (inactive),1.6,-0.149 (inactive)
CATHSIKKRSAGNASASA [FS-1574],8.84 (active),7.91 (active),7.4 (active)
CASASHKKRSAGNASASA [FS-867],3,2.31,3.6 (active)
CAQTSRSNRFAGNASASA [FS-852],0.217 (inactive),-0.984 (inactive),0.464 (inactive)
CAQTSRNTRSAGNASASA [FS-184],9.04 (active),11.5 (active),9.02 (active)
CAERHRQTRSAGNASASA [FS-763],6.53 (active),6.61 (active),4.64 (active)
